A selection: hits, their analogues and other compounds. The true share with any hit is near 7.2%.
Lassa entry inh: Lassa virus entry inhibition; hit rate 1.2% among 300,000; Potency, µM (doses to about 37.9 µM), hits mostly inhibitors; Lassa virus pseudotype entry inhibition, cell reporter; calls by dose curve; tested in HEK293 cells; also: nearly all actives have a fitted effect of over 50% in size
Sm TGR block: blocks Schistosoma mansoni thioredoxin glutathione reductase; Q962Y6; purified TGR, DTNB reduction, TNB absorbance 405 nm; Potency, µM (series often up to 114 µM), hits mostly inhibitors; hit rate 3% among 360,000; AID 485364; also: nearly all actives have a fitted effect of over 60% in size
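First, TGR (20 nM dispensed) and NADPH were mixed with compound. Second, a 15 min room-temperature incubation followed. Third, further NADPH and then DTNB were added to start the reaction. Finally, TNB absorbance was monitored kinetically.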
RE007 growth inh: less growth of the S. pombe RE007 Vpr strain; S. pombe RE007 Vpr strain, BacTiter-Glo ATP luminescence, 24 h; Potency, µM (series often up to 92.2 µM), hits mostly inhibitors; hit rate 0.21% among 360,000; active = well fitted falling curve with a large enough effect; inconclusive = small, poorly fitted or top-dose-only effect; inactive = no such curve, though single readings can be large or run the other way; also: nearly all actives have a fitted effect of over 50% in size
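Fission yeast strain RE007, carrying one chromosomally integrated HIV-1 vpr copy, was seeded at OD 0.01 in PMG+AL medium with 23 nL pinned compound. After 24 h at 30 °C and 99% humidity, viability was read by BacTiter-Glo luminescence.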
Marburg entry inh: blocks Marburg virus binding to or entry into cells. Marburg virus pseudotyped entry inhibition, cell reporter. Potency, µM (series often up to 37.8 µM), usual class: inhibitors. hit rate 1.8% among 300,000. AID 540276; calls by dose curve; tested in HEK293 cells
HCV inh: blocks hepatitis C virus. hit rate 3.4% among 340,000. AID 651820. Huh7.5.1 HCVcc-Cre infection, luciferase reporter, 44 h. Potency, µM (titrated, usually from 41.8 µM), actives largely listed as inhibitors
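A cell-based infection assay in which seeded cells (1,000 per well) receive test compound after 4 h, are inoculated with HCVcc-Cre at approximately 0.5 moi, and are incubated 44 h before luminescence detection.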
FMDV inh: antivirals against foot and mouth disease virus | FMDV antiviral cell-based qHTS | Potency, µM (titrated, usually from 57.9 µM), hits mostly inhibitors | AID 1159524 | hit rate 1.2% among 410,000; calls by dose curve; tested in HEK293T cells; also: read-out not given here; nearly all actives have a fitted effect of over 45% in size
Numbers stand for hits; 0 = inactive; ? = inconclusive; - = no result shown. Unless noted, calls follow the shape of the dose curve; as a rule, active = well fitted curve in the direction sought with a large enough effect; inconclusive = small, poorly fitted or top-dose-only effect, or another doubt; inactive = no such curve, though single readings can be large; an effect the other way counts as inactive or inconclusive.

SMILES | Lassa entry inh | Sm TGR block | RE007 growth inh | Marburg entry inh | HCV inh | FMDV inh
COc1ccc(C(=O)OCC#CCSc2nnc(-c3cccc4ccccc34)o2)cc1 | - | 0 | - | - | - | 0
COc1ccc2nc(NC(=O)CSc3cn[nH]n3)sc2c1 | - | 0 | 0 | ? | 13µM | 0
OCCCNCc1cccc2ccccc12 | 0 | 0 | 0 | ? | 0 | 0
N#CC(C#N)=Cc1ccc(OC(=O)c2ccccn2)cc1 | 0 | 8.91µM | 0 | ? | 0 | 0
CN(C)C(=O)NC1c2ccccc2-c2ccccc21 | - | 0 | 0 | - | 0 | 0
COc1ccc(-c2noc(CN(C)Cc3ccccc3)n2)cc1 | - | 0 | 0 | - | 0 | 0
Cc1ccc(C2(CCNS(=O)(=O)c3ccc(C)cc3)CCOC(C(C)C)C2)cc1 (centres undefined) | ? | 0 | 0 | 6.5µM | 0 | 0
O=C(c1cccc(F)c1)N1CCN(Cc2ccco2)CC1 | ? | 0 | 0 | 0 | 0 | 0
CN(C)c1ccc(C=C2C(=O)NC(=S)NC2=O)cc1[N+](=O)[O-] | 0 | ? | 0 | 0 | 0 | 40µM
O=C(Cn1c(SCC(=O)Nc2ccc(F)cc2)nc2ccccc21)NCc1ccccc1Cl | 0 | 0 | - | - | - | 0
COc1ccc(CC(=O)Nc2cccc(-c3nnc(-c4ccccc4)o3)c2)cc1OC | 7.3µM | 0 | 0 | 4.6µM | 6.3µM | -
COCCCNC(=O)CSc1nc2c(sc3ccccc32)c(=O)n1CCCC(=O)NCCOC | 0 | 0 | - | 0 | - | 0
CCOC(=O)C1CCCN(C2CC(=O)N(c3ccc(C)c(C)c3)C2=O)C1 (centres undefined) | 0 | 44.7µM | 28.2µM | 0 | 0 | 0
COc1cccc(/C=N/N2C(=O)CSC2=S)c1O | 0 | 5.62µM | 0 | ? | 0 | 0
CCCNCc1cc(OC)c(OCC(=O)NCCc2ccccc2)cc1Br | 0 | 0 | 0 | ? | ? | 0
COc1ccc(-c2ccc3oc(-c4ccc(OC)cc4)c(C#CCO)c3c2)cc1 | - | - | 0 | - | ? | 8.9µM
C[C@H]1Cc2c(-c3ccccc3)nc3c(c2CO1)CN(C(=O)NCc1ccco1)CC3 | - | - | - | 0 | - | -
CC(C)NC(=O)c1cnc(N2CCN(c3ccccn3)CC2)c2ccccc12 | ? | 0 | 0 | ? | ? | ?
COc1ccc(CC(=O)Nc2nc3c(s2)CC(C)CC3)cc1 (centres undefined) | 0 | 0 | - | ? | - | 0
COc1ccc(C(=O)NC(=S)Nc2cccc3ncccc23)cc1[N+](=O)[O-] | - | 6.31µM | 0 | - | ? | 0
CC1CCc2sc(C(=O)NN=C3CCC(c4ccccc4)CC3)cc2C1 (centres undefined) | 0 | 0 | 0 | 0 | 0 | 0
Cc1cc(C)n(-c2nnc(Nc3ccc(C)c(Cl)c3)c3ccccc23)n1 | 0 | 0 | - | 0 | - | 0
CCc1nn(CC(=O)NCCCOC)c(=O)c2cc3ccccc3n12 | - | 0 | - | 0 | - | 0
CN(C(=O)c1cccc(NC(=O)Cc2cccc(NC(=O)C3CCCN(C(=O)CCc4ccccc4)C3)c2)c1)C1CCC1 (centres undefined) | - | - | 0 | - | 3.5µM | ?
COc1cccc(C(c2c(O)cc(C)n(Cc3ccco3)c2=O)N2CCC(C)CC2)c1 (centres undefined) | 0 | 11µM | - | - | - | 0
SMILES | Lassa entry inh | Sm TGR block | RE007 growth inh | Marburg entry inh | HCV inh | FMDV inh
COc1cccc(-c2ccc3c(c2)N(Cc2cccc(F)c2)C(=O)C(C)S3)c1 (centres undefined) | - | - | 0 | - | - | ?
CCOC(=O)C1CCCN(CCC(C)c2ccccc2)C1 (centres undefined) | 0 | 0 | 0 | 0 | 0 | 0
CC(C)(C)c1ccc(C(=O)CC(Sc2ccc(Cl)cc2)C(=O)O)cc1 (centres undefined) | 0 | 11µM | 0 | ? | 0 | ?
CCOc1cc2[nH]c(=O)n(CCC(=O)N3CCN(c4ccccc4)CC3)c(=O)c2cc1OCC | 0 | 0 | - | - | - | 0
COc1ccccc1NC(=O)N1CCN(c2ccc(F)cc2)CC1 | 0 | 0 | 0 | 0 | 0 | 0
COc1ccc(N2CSC3=C(C#N)C(c4ccc(OC)c(OC)c4)CC(=O)N3C2)c(OC)c1 (centres undefined) | - | 7.94µM | 0 | - | 0 | 0
CCN1CCN(C(c2cccc(OC)c2)c2c(O)cc(C)n(Cc3ccco3)c2=O)CC1 (centres undefined) | 0 | 5.6µM | - | - | - | 0
O=C(Nc1cccc2ncccc12)c1cccc(Br)c1 | 0 | 0 | 0 | 0 | 0 | 0
